From PubChem BioAssay (NCI)
This is part of a sample that, as a whole, favours compounds with a hit. Of some 83,000 tested, about 20% had one in any assay.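 Step 1: grow cells in 96-well plates. Step 2: add test compound at a single concentration. Step 3: incubate 48 h. Step 4: record percent growth.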 Activity calls are given as the source filed them. The calls were made as follows: active = growth percent below 10; inactive = the rest.

Legend:
Assay in all cases: NCI-60 one-dose screen, 48 h (100 = growth as untreated, 0 = no growth, -100 = all killed)
Conditions in all cases: 10 µM
SK-MEL-2 melanoma = tested on: SK-MEL-2 melanoma
EKVX NSCLC = tested on: EKVX NSCLC
SN12C renal = tested on: SN12C renal
UO-31 renal = tested on: UO-31 renal
TK-10 renal = tested on: TK-10 renal
ACHN renal = tested on: ACHN renal
CAKI-1 renal = tested on: CAKI-1 renal
A498 renal = tested on: A498 renal
MOLT-4 leukemia = tested on: MOLT-4 leukemia
SR leukemia = tested on: SR leukemia
RPMI-8226 leukemia = tested on: RPMI-8226 leukemia
OVCAR-8 ovarian = tested on: OVCAR-8 ovarian
OVCAR-5 ovarian = tested on: OVCAR-5 ovarian
OVCAR-4 ovarian = tested on: OVCAR-4 ovarian
SK-OV-3 ovarian = tested on: SK-OV-3 ovarian
IGROV1 ovarian = tested on: IGROV1 ovarian
OVCAR-3 ovarian = tested on: OVCAR-3 ovarian
HS 578T breast = tested on: HS 578T breast
NCI/ADR-RES ovarian = tested on: NCI/ADR-RES ovarian
CCRF-CEM leukemia = tested on: CCRF-CEM leukemia

Measured: growth

COc1ccc(/C=C/c2nnc(/C=C/c3ccc(OC)c(OC)c3)o2)cc1OC
inactive: SK-MEL-2 melanoma 20.3% | EKVX NSCLC 36.9% | SN12C renal 22.1% | UO-31 renal 37.4% | TK-10 renal 45.5% | ACHN renal 45.4% | CAKI-1 renal 51.4% | A498 renal 31.4% | MOLT-4 leukemia 20.3% | SR leukemia 11.6% | RPMI-8226 leukemia 34% | OVCAR-8 ovarian 42.1% | OVCAR-5 ovarian 41.3% | OVCAR-4 ovarian 57.6% | SK-OV-3 ovarian 34.1% | IGROV1 ovarian 22.5% | OVCAR-3 ovarian 17.6% | HS 578T breast 43.6%

Oc1ccc(-c2[nH]c3ccccc3c2-c2nc3ccccc3o2)cc1
inactive: SK-MEL-2 melanoma 66.9% | EKVX NSCLC 83% | SN12C renal 84.2% | UO-31 renal 40.9% | TK-10 renal 84.8% | ACHN renal 51.6% | CAKI-1 renal 64% | A498 renal 81.4% | MOLT-4 leukemia 58.9% | SR leukemia 14.8% | RPMI-8226 leukemia 86.6% | OVCAR-8 ovarian 91.9% | OVCAR-5 ovarian 80.6% | SK-OV-3 ovarian 72.9% | IGROV1 ovarian 52.6% | OVCAR-3 ovarian 74.1% | HS 578T breast 81.4% | NCI/ADR-RES ovarian 32.5%

CCn1c(SCCc2ccccc2)nnc1-c1nn(-c2ccc(Cl)cc2Cl)c(-c2ccc(Cl)cc2)c1C
inactive: SK-MEL-2 melanoma 53.8% | EKVX NSCLC 52.6% | SN12C renal 70.3% | UO-31 renal 53.5% | TK-10 renal 75.3% | ACHN renal 61% | CAKI-1 renal 64.4% | A498 renal 96.6% | MOLT-4 leukemia 41.6% | SR leukemia 37.6% | RPMI-8226 leukemia 54.1% | OVCAR-8 ovarian 84.5% | OVCAR-5 ovarian 81.7% | OVCAR-4 ovarian 75.6% | SK-OV-3 ovarian 79.1% | IGROV1 ovarian 94.1% | OVCAR-3 ovarian 69.1% | HS 578T breast 98% | NCI/ADR-RES ovarian 72.6%

Oc1cccc(-c2nc3sccn3c2-c2ccncn2)c1
inactive: SK-MEL-2 melanoma 83.7% | EKVX NSCLC 92.8% | SN12C renal 92.1% | UO-31 renal 76.8% | TK-10 renal 123% | ACHN renal 97.8% | CAKI-1 renal 69.8% | A498 renal 119% | MOLT-4 leukemia 101% | SR leukemia 60.1% | RPMI-8226 leukemia 118% | OVCAR-8 ovarian 102% | OVCAR-5 ovarian 119% | OVCAR-4 ovarian 114% | SK-OV-3 ovarian 88.4% | IGROV1 ovarian 91.2% | OVCAR-3 ovarian 114% | HS 578T breast 81.7% | NCI/ADR-RES ovarian 94%

COc1cc(C(=O)/C=C/c2c[nH]c3ccccc23)cc(OC)c1OC
active: OVCAR-3 ovarian -8.84% | NCI/ADR-RES ovarian 9.93%
inactive: SK-MEL-2 melanoma 19.5% | EKVX NSCLC 35.2% | SN12C renal 25.2% | UO-31 renal 20.9% | TK-10 renal 48% | ACHN renal 18.7% | CAKI-1 renal 27.6% | A498 renal 10.2% | MOLT-4 leukemia 17.6% | SR leukemia 14.3% | RPMI-8226 leukemia 10.3% | OVCAR-8 ovarian 15.9% | OVCAR-5 ovarian 55.7% | OVCAR-4 ovarian 49.4% | SK-OV-3 ovarian 17.7% | IGROV1 ovarian 27.7% | HS 578T breast 49.9%

COc1ccc(-c2cc(-c3ccc(Cl)cc3)nc(SCCCC(=O)NO)n2)cc1OC
inactive: SK-MEL-2 melanoma 13.3% | TK-10 renal 17.8% | SR leukemia 19.7% | OVCAR-8 ovarian 13.5% | OVCAR-4 ovarian 19.1% | HS 578T breast 29.2%
active: EKVX NSCLC -13.8% | SN12C renal 6.47% | UO-31 renal -53.2% | ACHN renal -19.7% | CAKI-1 renal -5.05% | A498 renal -40.1% | MOLT-4 leukemia 9.38% | RPMI-8226 leukemia -6.19% | OVCAR-5 ovarian 1.46% | SK-OV-3 ovarian 0.0102% | IGROV1 ovarian -1.77% | OVCAR-3 ovarian 6.86% | NCI/ADR-RES ovarian -30.6%

CC(C)(C)OC(=O)N1CCc2c(sc3ncnc(N/N=C/c4ccc(Br)cc4)c23)C1
inactive: SK-MEL-2 melanoma 68.4% | EKVX NSCLC 52% | SN12C renal 75.2% | UO-31 renal 44.7% | TK-10 renal 78.2% | ACHN renal 53.1% | CAKI-1 renal 41% | A498 renal 31.2% | MOLT-4 leukemia 33.9% | SR leukemia 36.3% | RPMI-8226 leukemia 19.1% | OVCAR-8 ovarian 73.7% | OVCAR-5 ovarian 77.6% | OVCAR-4 ovarian 74% | SK-OV-3 ovarian 75.7% | IGROV1 ovarian 61.1% | OVCAR-3 ovarian 86.4% | HS 578T breast 73.9% | NCI/ADR-RES ovarian 35.4%

O=C(O)c1cc([N+](=O)[O-])ccc1Oc1ccccc1
inactive: SK-MEL-2 melanoma 103% | EKVX NSCLC 97.9% | SN12C renal 95.3% | UO-31 renal 83.5% | TK-10 renal 88.5% | ACHN renal 101% | CAKI-1 renal 101% | A498 renal 102% | CCRF-CEM leukemia 101% | SR leukemia 91% | RPMI-8226 leukemia 97.8% | OVCAR-8 ovarian 97% | OVCAR-5 ovarian 101% | OVCAR-4 ovarian 104% | SK-OV-3 ovarian 106% | IGROV1 ovarian 114% | OVCAR-3 ovarian 105% | HS 578T breast 93.8% | NCI/ADR-RES ovarian 101%

Cc1ccc(-n2nnnc2N)c(C)c1
inactive: SK-MEL-2 melanoma 114% | EKVX NSCLC 98.5% | SN12C renal 113% | UO-31 renal 94.6% | TK-10 renal 136% | ACHN renal 102% | CAKI-1 renal 94.5% | A498 renal 80% | MOLT-4 leukemia 109% | SR leukemia 112% | RPMI-8226 leukemia 109% | OVCAR-8 ovarian 108% | OVCAR-5 ovarian 107% | OVCAR-4 ovarian 99% | SK-OV-3 ovarian 113% | IGROV1 ovarian 123% | HS 578T breast 99% | NCI/ADR-RES ovarian 105%
